aDG glyco up: activators of alpha-DG glycosylation, primary screen, uHTS, Pro5-aDG cells, AlphaScreen. actives 0.22% (n = 360,000). activation, % at 10 µM. alpha-DG glycosylation AlphaScreen (IIH6); 0% Pro5, 100% B10-LARGE cell signal;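 active = activation of at least 8% versus controls, or a plate z-score of at least 8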;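 also: Pro5 are CHO cells carrying HIG-tagged alpha-DG that lacks glycosylation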
FAS-TE inh: FAS thioesterase domain inhibitors, primary screen, biochemical, fluorescence intensity, uHTS; recombinant FAS-TE, OMFH fluorogenic substrate, fluorescence endpoint; inhibition, % at 15 µM; AID 602261, 2012; actives 0.67% (n = 360,000);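 active = compounds whose normalised, plate-corrected inhibition of enzyme fluorescence in the single-dose primary screen is 50% or more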;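 also: 0% = DMSO with enzyme and 100% = substrate without enzyme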
GC-B act: human GC-B receptor activators, primary screen, HEK293 GC-B cells, cGMP TR-FRET, EC30 CNP; AID 1920062, 2024; Atrial natriuretic peptide receptor 2 (Homo sapiens), P20594; actives 0.11% (n = 370,000); 0% at EC30 CNP, 100% saturating CNP; activation, % at 10 µM;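 active = activation at 10 µM reaching about 35% in either raw or pattern-adjusted values, limit read from the data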
GC-A act: GC-A stimulated cGMP production enhancers – HEK293 GC-A cells, cGMP TR-FRET, EC30 ANP, primary screen | 0% at EC30 ANP, 100% saturating ANP | activation, % at 10 µM | actives 0.14% (n = 370,000); in the data active = activation above about 40%
FAS-TE inh conf: FAS thioesterase domain inhibitors, confirmation, biochemical, fluorescence intensity, single concentration. shares compounds with FAS-TE inh. recombinant FAS-TE, OMFH fluorogenic substrate. inhibition, % at 15 µM. actives 45% (n = 2,300). AID 624325, 2012;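 active = compounds inhibiting the enzyme by at least 50% at 15 µM in any one of the replicates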;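 also: 0% = enzyme with DMSO only and 100% = wells lacking enzyme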
The depositor's hits bear a star. Rows were chosen to be rich in hits. Some 1.1% of all compounds tested hit in one or more screens of this group.

NC(=O)CCCn1c(C(=O)c2ccc(Cl)cc2)c2ccc([N+](=O)[O-])cc2[n+]1[O-] was read as aDG glyco up 1, FAS-TE inh 0, GC-B act -5 and GC-A act -2.
For O=C(Nc1nc(-c2ccc(F)c(F)c2)cs1)c1cc([N+](=O)[O-])ccc1N1CCOCC1 the results were aDG glyco up 0, FAS-TE inh 55*, GC-B act 1, GC-A act 9 and FAS-TE inh conf 29.
For COc1cccc(C(=O)Nc2ccc(C(=O)NCC3COc4ccccc4O3)cc2)c1 (stereo not drawn) the results were GC-B act -5 and GC-A act -3.
`COc1ccccc1NC(=O)COC(=O)c1cc([N+](=O)[O-])ccc1N1CCCC1` gave aDG glyco up 0, FAS-TE inh 70*, GC-B act 9, GC-A act 11 and FAS-TE inh conf 63*.
COC(=O)C[C@H]1CC[C@H]2[C@@H](COc3ccc(NC(=O)Nc4ccccc4)cc3C(=O)N2C)O1 was read as GC-B act -3 and GC-A act 5.
CCCCCN1CCCCC(NC(=O)c2cccc(F)c2)C1=O (stereo not drawn) was read as GC-B act 2 and GC-A act -2.
Screening C#CCNC(=O)C[C@H]1C[C@@]2(C(=O)OC)C(=C[C@H](C(C)C)O[C@@H]2C2CC2)N(Cc2cccc3ccccc23)C1=O returned GC-B act -11 and GC-A act -17.
Screening O=C(CCCc1ccccc1)Nc1cccc([N+](=O)[O-])c1 returned aDG glyco up 1, FAS-TE inh 66*, GC-B act -5, GC-A act 6 and FAS-TE inh conf 60*.
COc1ccc([N+](=O)[O-])cc1NC(=O)N(C)Cc1ccco1 was read as aDG glyco up 0, FAS-TE inh 51*, GC-B act 1, GC-A act 1 and FAS-TE inh conf 42*.
Cc1ccc(S(=O)(=O)N2[C@H](C(C)C)[C@H]3[C@H]4C(=O)N(c5ccccc5)C(=O)[C@H]4CC(=O)[C@H]3[C@@H]2c2ccccc2)cc1 was read as aDG glyco up 0, FAS-TE inh 68*, GC-B act -5, GC-A act -1 and FAS-TE inh conf 42.
For Cn1cc(CC(=O)Nc2ccc(Nc3cccnc3)c(Br)c2)c2ccccc21 the results were GC-B act -6 and GC-A act -1.
`Cc1ccc(-c2cc(C(=O)NN=C/C=C/c3ccco3)[nH]n2)cc1C` gave GC-B act -1 and GC-A act 0.
Cc1ccc(-n2c(SCC(=O)c3ccc(Br)cc3)nnc2-c2ccncc2)cc1 was read as GC-B act -19 and GC-A act -14.
Cc1ccc(C(C(=O)NCc2ccccc2)N(Cc2cccs2)C(=O)c2ccc3c(c2)OCCO3)cc1 (stereo not drawn) was read as aDG glyco up -1, FAS-TE inh 51*, GC-B act 1, GC-A act -4 and FAS-TE inh conf 32.
`O=C(NCc1ccccc1)/C(=C/c1cccc([N+](=O)[O-])c1)NC(=O)c1ccco1` gave aDG glyco up 0, FAS-TE inh 69*, GC-B act -1, GC-A act 0 and FAS-TE inh conf 79*.
`CCOc1cc(/C=C2\C(=O)ON=C2c2ccccc2)ccc1OC` gave aDG glyco up 0, FAS-TE inh -6, GC-B act 10 and GC-A act 29.
Screening O=C(NCCc1ccccc1)/C(=C\c1cccc([N+](=O)[O-])c1)NC(=O)c1ccco1 returned aDG glyco up 0, FAS-TE inh 83*, GC-B act 1, GC-A act -1 and FAS-TE inh conf 77*.
O=C1OCCN1C(=O)[C@H]1[C@H](c2ccc(F)cc2)C(c2ccc(F)cc2)=NN1c1ccccc1 was read as aDG glyco up 0, FAS-TE inh 74*, GC-B act -6, GC-A act -8 and FAS-TE inh conf 4.

Screening results (PubChem)
